High-throughput results: PubChem, National Center for Advancing Translational Sciences (NCATS)
An excerpt weighted towards active compounds, which were near 18% of everything screened.
Six1-Eya2 blk = qHTS Assay for Inhibitors of the Six1/Eya2 Interaction. hit rate 0.56% among 360,000. AlphaScreen GST-Six1/His-Eya2 binding, biochemical; active compounds read low. Homeobox protein SIX1 (Homo sapiens) + Protein phosphatase EYA2 (Homo sapiens), …. AID 651725, 2012. activity change, % (concentration not given with the values); in the data active means activity change below about -65%; inconclusive means mostly about -30% to -63%
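Homogeneous AlphaScreen proximity assay pairing GST-Six1 with His-tagged Eya2 (added as 5X mix: 250 nM and 500 nM) in 50 mM Tris pH 8.0, 300 mM NaCl, 1 mM TCEP. Glutathione donor and nickel acceptor beads; 1 h, 37 °C, dark.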
CtBP-E1A inh = qHTS Assay for Inhibitors of the CtBP/E1A Interaction; CtBP / adenovirus E1A interaction (AlphaScreen); AlphaScreen GST-E1A/His-CtBP binding, 1536-well; active compounds read low; activity change, % (concentration not given with the values); hit rate 0.49% among 340,000; AID 651724, 2012; in the data active means activity change below about -65%; inconclusive means mostly about -30% to -63%
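GST-E1A and His-tagged CtBP (125 nM each as 5X stock) were preincubated with pin-transferred compound for 2 h at 37 °C in the dark, then glutathione donor and nickel acceptor beads were added for 1 h before AlphaScreen reading.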
TDP1 cell noCPT = qHTS for Inhibitors of human tyrosyl-DNA phosphodiesterase 1 (TDP1): qHTS in cells in absence of CPT. DT40 Tdp1-/- hTDP1 cells, no CPT, ATP luminescence, 48 h. Potency, µM (titrated, usually from 46.2 µM), usual class: inhibitors. hit rate 15% among 420,000. AID 686978, 2013; further: nearly all actives have a fitted effect of over 55% in size
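Readout: luminescence from CellTiter-Glo after 30 min in the dark at RT. Cells: DT40 Tdp1-/- with stable hTDP1, 400/well. Exposure: compounds alone, ≥48 hr, 37 °C.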
DT40 TDP1 CPT = qHTS for Inhibitors of human tyrosyl-DNA phosphodiesterase 1 (TDP1): qHTS in cells in presence of CPT | Potency, µM (highest dose often 46.2 µM), hits mostly inhibitors | chicken DT40 Tdp1-/-;hTDP1 cells + 20 nM CPT, ATP luminescence, 48 h | hit rate 12% among 420,000; further: nearly all actives have a fitted effect of over 55% in size
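Chicken DT40 Tdp1-/- cells complemented with human TDP1, 400 cells/well, exposed to compounds plus 20 nM camptothecin for at least 48 h at 37 C; viability read as ATP content by CellTiter-Glo luminescence.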
TDP1 block = qHTS Assay for Inhibitors of Tyrosyl-DNA Phosphodiesterase (TDP1). Tyrosyl-DNA phosphodiesterase 1 (Homo sapiens), Q9NUW8. recombinant TDP1, AlphaScreen DNA substrate cleavage. Potency, µM (top dose mostly 130 µM), actives largely listed as inhibitors. hit rate 0.28% among 350,000. AID 485290, 2010; further: nearly all actives have a fitted effect of over 40% in size
Target sequence (Q9NUW8 whole entry, looked up): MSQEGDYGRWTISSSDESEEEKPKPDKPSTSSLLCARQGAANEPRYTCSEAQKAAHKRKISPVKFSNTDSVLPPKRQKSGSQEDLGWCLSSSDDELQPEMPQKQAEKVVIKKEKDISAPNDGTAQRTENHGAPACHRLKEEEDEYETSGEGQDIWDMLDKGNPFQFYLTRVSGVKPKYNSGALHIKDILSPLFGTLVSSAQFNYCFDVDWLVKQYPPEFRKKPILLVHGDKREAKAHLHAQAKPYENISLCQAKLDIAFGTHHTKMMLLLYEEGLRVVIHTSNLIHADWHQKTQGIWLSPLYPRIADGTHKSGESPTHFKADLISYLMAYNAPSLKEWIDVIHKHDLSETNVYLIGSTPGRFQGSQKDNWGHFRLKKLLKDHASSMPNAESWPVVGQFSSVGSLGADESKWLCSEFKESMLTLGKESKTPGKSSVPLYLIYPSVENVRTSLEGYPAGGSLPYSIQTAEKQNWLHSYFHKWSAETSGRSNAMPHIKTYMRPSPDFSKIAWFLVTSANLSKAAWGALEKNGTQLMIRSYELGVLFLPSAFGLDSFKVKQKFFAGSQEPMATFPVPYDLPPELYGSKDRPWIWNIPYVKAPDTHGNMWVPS
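Recombinant human Tdp1 (E. coli-expressed, 1 nM final) preincubated with compounds 15 min at room temperature, then 5'-biotin/3'-phosphotyrosine-FITC DNA substrate (15 nM final) added for 5 min. AlphaScreen beads (10 ug/ml final) added 10 min; cleavage lowers signal.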
IL-1B inflam inh = qHTS for Inhibitors of Inflammasome Signaling: IL-1-beta AlphaLISA Primary Screen; THP-1 LPS/ATP IL-1B secretion, AlphaLISA, 16 h; active compounds read low; activity change, % at 57.5 µM; hit rate 4.7% among 360,000; in the data active means activity change below about -50%; inconclusive means mostly about -30% to -49%
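THP-1 cells pretreated 1 hr with compounds (up to 57.5 uM final), then stimulated with LPS (250 ng/mL final) plus ATP (1.25 mM final); secreted IL-1B measured by AlphaLISA after 16 hr, decreased signal indicating inhibition.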
A number is an active result; – = inactive; ? = inconclusive; · = not tested or not shown; [ ] = another dose, or the depositor's remark. Unless noted, the call rests on the fitted dose curve; in most records, active means well fitted curve in the direction sought with a large enough effect; inconclusive means small, poorly fitted or top-dose-only effect, or another doubt; inactive means no such curve, though single readings can be large; an effect the other way counts as inactive or inconclusive.

SMILES	Six1-Eya2 blk	CtBP-E1A inh	TDP1 cell noCPT	DT40 TDP1 CPT	TDP1 block	IL-1B inflam inh
CC(NC(=O)c1cccnc1)C(c1ccccc1)N1CCN(C)CC1 (centres undefined)	–	–	–	–	–	–
CC(c1ccccc1)c1nnc(NC(=O)Nc2ccccc2F)s1 (centres undefined)	–	–	?	?	·	–
NC(=O)c1cc(-c2ccccc2)sc1NC(=O)CN1CCCCC1	–	–	23µM	21µM	–	-51
CCCCSc1cc(=O)n(-c2ccccc2)nc1C(=O)OCC	–	–	–	–	–	–
Cc1nonc1NC(=O)CSc1nc(C23CC4CC(CC(C4)C2)C3)nc2ccccc12	–	–	?	?	·	-90
O=C(CSCc1ccccc1)N1CCN(Cc2ccc3c(c2)OCO3)CC1	–	–	?	?	–	?
COc1ccc(OC)c(S(=O)(=O)NCC(c2ccco2)S(=O)(=O)c2ccccc2)c1 (centres undefined)	–	–	–	–	–[0.505 µM]	–
COC(=O)CSc1nc(C)cc(C)c1C#N	–	–	–	–	–	–
CCC(=O)Nc1ccc(Cl)c(-c2nc3ncccc3o2)c1	-68	?	–	–	·	–
COc1ccc(NC(=O)CN2CCCN(S(=O)(=O)c3ccc(Br)cc3)CC2)c(OC)c1	·	·	23µM	?	–	·
Cc1cccc(NC(=O)COc2coc(CN3CCN(c4ccccc4)CC3)cc2=O)c1	–	–	18µM	21µM	–	–
CCc1ccc(/C=C2\SC(=S)N(CCCC(=O)N3CCN(C)CC3)C2=O)cc1	–	–	?	?	·	-55
Cc1ccccc1Nc1nc(-c2sc(NC(=O)c3ccccc3)nc2C)cs1	·	·	·	·	–	·
COc1ccc(C2/C=C\CN(CC3CC3)CC(=O)N2Cc2ccc(F)cc2)cc1 (centres undefined)	–	–	?	?	–	–
CN(C#N)c1nc(N2CCOCC2)nc(N2CCOCC2)n1	–	–	?	?	·	–
COc1cccc(Cn2nnc(C(=O)Nc3cc(C)ccc3OC)c2N)c1	–	–	–	26µM	–	–
Cc1cccn2c(=O)c3cc(C(=O)NC(C)c4ccccc4)c(=N)n(CCCn4ccnc4)c3nc12 (centres undefined)	–	–	?	?	–	-83
O=C(CNS(=O)(=O)c1ccc(Br)s1)N1CCCC1	–	–	–	–	–	–
CCOC(=O)c1c(-c2cccs2)csc1N	–	–	–	–	–	–
CCOc1ccc(-c2nnc(NC(=O)Cc3ccc(OC)cc3)o2)cc1	?	–	–	–	·	–
NC(=O)c1ccccc1NCC(=O)c1ccc(F)cc1	–	–	–	–	·	–
COCCN(Cc1cc2cc(C)ccc2n2nnnc12)C(=S)Nc1ccc(C)cc1	–	·	23.1µM	18.4µM	–	–
CCc1ccc(C(CNC(=O)c2ccc3c(=O)n(-c4ccccc4F)c(=S)[nH]c3c2)N(C)C)cc1 (centres undefined)	?	–	23.1µM	?	–	-81.6
COc1cc(C(=O)OCCNC(=O)c2ccccc2)cc(OC)c1OC	–	–	?	–	·	–
Cc1ccc(NC(=O)CN(C)C(=O)c2sc3cc(Cl)ccc3c2Cl)cc1	–	–	–	–	·	–
SMILES	Six1-Eya2 blk	CtBP-E1A inh	TDP1 cell noCPT	DT40 TDP1 CPT	TDP1 block	IL-1B inflam inh
Cc1[nH]n(-c2ccc([N+](=O)[O-])cc2)c(=O)c1C=NCC1CCCO1 (centres undefined)	–	–	10.3µM	10.3µM	–	–
CC1=C([N+](=O)[O-])C(c2ccc3c(c2)OCO3)N(C)C(=O)N1C (centres undefined)	–	–	21µM	8.2µM	·	–
CN(C)CCNC(=O)c1ccc2c(=O)n(Cc3ccc(Cl)cc3)c(=S)[nH]c2c1	–	–	29.1µM	20.6µM	·	-63.0
O=C(NC(=O)c1cccc(F)c1)Nc1nc(-c2ccc(F)cc2)cc(C(F)(F)F)n1	–	–	–	–	–	–
Cc1ccc(C)c(NC(=O)NCc2ccc3c(c2)CCN3C(=O)c2ccccc2)c1	·	·	?	20.6µM	–	·
CCCOc1cccc(C(=O)N(Cc2ccccc2)C2CCS(=O)(=O)C2)c1 (centres undefined)	–	–	?	–	–	–
Cc1ccn2c(CNC(C)CCn3cccn3)c(C(=O)N3CCCCCC3)nc2c1 (centres undefined)	–	–	–	–	–	–
Clc1ccccc1-c1cncnc1NCCN1CCOCC1	·	·	3.66µM	3.26µM	·	·
O=C(O)CSCC(=O)N1CCN(c2cc(C(F)(F)F)nc3ccccc23)CC1	–	·	–	–	·	–
O=C(N/N=C/c1cc(Br)c(Br)o1)c1cc2ccccc2o1	–	–	?	?	50µM	?
CCCCN(C(=O)c1cccc(S(=O)(=O)N(C)c2ccc(C)cc2)c1)c1c(N)n(CC(C)C)c(=O)[nH]c1=O	–	–	–	–	·	–
Cc1nn(-c2ccccc2)c(C)c1/C=N/NC(=O)c1cccs1	–	–	14.6µM	9.2µM	–	–
O=C(Nc1ccc(-n2cnnn2)cc1)c1cc(S(=O)(=O)N2CCCC2)ccc1Cl	–	–	?	?	–	–
CCCCN(C)C(=O)C1CCC(CNS(=O)(=O)c2ccc3c(c2)CC(C)N3C(=O)C2CC2)CC1 (centres undefined)	–	·	23.1µM	10.3µM	–	–
Cc1ccc(S(=O)(=O)N2CCN(C(=O)COC(=O)CCOc3ccc(C(C)(C)C)cc3)CC2)cc1	–	?	10µM	12µM	–	–
C=CCc1cccc(/C=N/NC(=O)C(C)Nc2ccc(C)cc2)c1O (centres undefined)	–	–	8.2µM	16µM	–	–
CC(O)CNc1nc2c(c(=O)n(Cc3ccc(Br)cc3)c(=O)n2C)n1C (centres undefined)	–	·	?	–	·	–
